This is a sample that favours compounds with a hit; in the whole collection about 2.3% have one here.
V-ATPase pHluor – alters yeast V-ATPase proton transport. S. cerevisiae, pHLuorin cytosolic pH fluorescence. response, % at 10 µM. hit rate 0.37% among 350,000. AID 504577; in the data active = response mostly above about 7.3%, no sharp cut-off; inactive = mostly below about 5.4%; also: actives read high
KLK7 zymogen act – activators of human kallikrein-7 zymogen; P49862; activation, % at 7 µM; AID 652039; purified proKLK7, EDANS-DABCYL substrate fluorescence; 100% is mature enzyme control, 0% vehicle; hit rate 0.9% among 370,000;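 active = activation above the mean of all tested compounds plus 3 SD, computed per campaign excluding outliers beyond control limits, cut at about 13% in these data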
Target sequence (P49862 whole entry, looked up): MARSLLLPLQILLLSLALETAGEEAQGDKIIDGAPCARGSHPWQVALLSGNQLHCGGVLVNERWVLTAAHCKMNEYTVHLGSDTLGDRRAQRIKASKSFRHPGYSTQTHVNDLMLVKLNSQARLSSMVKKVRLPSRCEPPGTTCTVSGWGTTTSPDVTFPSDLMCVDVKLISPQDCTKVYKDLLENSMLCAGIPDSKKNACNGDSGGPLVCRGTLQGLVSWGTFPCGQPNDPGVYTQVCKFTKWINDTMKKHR
ADAM17 inh – ADAM17 inhibition, QFRET primary screen; P78536; AID 720648; hit rate 0.83% among 370,000; inhibition, % at 6.95 µM; recombinant ADAM17, EDANS/DABCYL FRET peptide cleavage;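 active = inhibition above the mean of compounds lying between control limits plus 3 SD, set per campaign, cut at about 8.5% in these data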;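 also: 0% = DMSO-only wells as the low control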
ADAM10 inh – inhibitors of human ADAM10; O14672; recombinant ADAM10, EDANS/DABCYL FRET peptide cleavage, 3 h; inhibition, % at 7 µM; hit rate 0.62% among 370,000;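 active = inhibition above a per-campaign cutoff equal to the mean of compounds falling between control-based bounds plus 3 SD, cut at about 20% in these data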;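 also: 0% = DMSO wells while the 100% control is not disclosed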
ADAM10 confirm – human ADAM10 inhibition, confirmation; AID 743208; hit rate 1% among 2,100; ADAM10 QFRET peptide cleavage, EDANS fluorescence; inhibition, % at 6.95 µM; shares compounds with ADAM10 inh;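 active = inhibition above about 20% chosen separately for each screening run, limit read from the data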;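 also: 0% = DMSO wells and 100% = marimastat wells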
ADAM17 counter – counter-screen for ADAM10 exosite inhibitors: inhibitors of human ADAM17 | shares compounds with ADAM10 inh | ADAM17 QFRET peptide cleavage, EDANS fluorescence | inhibition, % at 6.95 µM | hit rate 0.5% among 2,100;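 active = mean triplicate inhibition above the solvent-only control wells' mean plus 3 SD, cut at about 12% in these data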;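 also: 0% = DMSO wells and 100% = marimastat wells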
ADAM10 ctr – counter-screen for ADAM17 exosite inhibitors: inhibitors of human ADAM10 | shares compounds with ADAM17 inh | inhibition, % at 6.95 µM | hit rate 47% among 2,900 | AID 743256 | recombinant ADAM10, EDANS/DABCYL FRET peptide cleavage, 3 h;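 active = mean inhibition over the triplicate runs exceeds the activity threshold set in the earlier primary screen, cut at about 20% in these data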;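 also: 0% = DMSO wells and 100% = marimastat wells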
ADAM17 confirm – confirmation of inhibitors of human ADAM17. recombinant ADAM17, EDANS/DABCYL QFRET peptide cleavage. shares compounds with ADAM17 inh. hit rate 65% among 2,900. inhibition, % at 6.95 µM;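 active = mean inhibition across replicates above the hit cutoff set in the primary screen, cut at about 8.5% in these data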;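 also: 0% = DMSO wells and 100% = marimastat wells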
The depositor's hits bear a star; . = not tested or not shown.

SMILES	V-ATPase pHluor	KLK7 zymogen act	ADAM17 inh	ADAM10 inh	ADAM10 confirm	ADAM17 counter	ADAM10 ctr	ADAM17 confirm
COc1ccc(/C=C/C(O)=C2/C(=O)N(C)C3(C)CC2c2ccccc2O3)cc1 (stereo not given)	0	0	1	2	.	.	.	.
Cc1cc(N2CCCCC2)nc(SCc2ccc(C#N)cc2)n1	1	1	8.6*	26*	3	0	20*	13*
COc1ccccc1NS(=O)(=O)c1cc(NC(=O)c2cc(F)c(F)c(F)c2F)ccc1N1CCOCC1	3	-1	8.8*	22*	11	3	43*	28*
Cc1ccc(OC(=O)N(C)C[C@H]2OCc3cn(nn3)CCCC(=O)N([C@@H](C)CO)C[C@@H]2C)cc1	.	-1	-7	-11	.	.	.	.
COc1ccc2c(c1)[C@@]1(OCCC=C[C@H]1C)C(=O)N2Cc1ccccc1C(F)(F)F	.	0	-5	-15	.	.	.	.
COC(=O)c1ccc(Cl)c(NC(=O)CN(c2ccc(OC)cc2)S(=O)(=O)c2ccccc2)c1	-2	1	18*	35*	4	1	26*	16*
CCC(C)[C@H](NC(=O)[C@H](CC(C)C)NC(=O)OC(C)(C)C)C(=O)N[C@@H](Cc1ccccc1)C(=O)OC (stereo not given in full)	.	0	-6	-15	.	.	.	.
CCN(CC)S(=O)(=O)c1cccc(NC(=O)COc2ccc(C#N)cc2OC)c1	4	0	3	7	.	.	.	.
CN1CCS/C1=C\C=C1/SC(=S)N(CC(=O)O)C1=O	0	0	10*	25*	2	0	17	11*
Cc1ccc(-c2c(NC(=O)Nc3ccc(F)cc3)nc3ncccn23)cc1	.	2	-15	-55	.	.	.	.
O=C(Nc1cccc(F)c1)c1cc(S(=O)(=O)NCCC2=CCCCC2)ccc1F	0	0	9.1*	24*	8	2	22*	14*
COC(=O)[C@H](C)N(CCc1cn(Cc2ccccc2)nn1)S(=O)(=O)c1ccccc1Br	.	0	-3	-13	.	.	.	.
O=C(CCN1CCOCC1)c1ccc(N2CCCCC2)cc1	1	0	-3	0	.	.	.	.
FC(F)Sc1ccc(NC(=S)NC2CCCCC2)cc1	4	0	14*	25*	4	1	15	11*
O=C(Nc1nc2ncccn2c1-c1ccccc1)c1ccc(F)cc1	.	6	-53	-186	.	.	.	.
N#CC1=C(N)NC(SCC(=O)Nc2ccc(Br)cc2)=C(C#N)C12CCCCC2	0	0	11*	22*	3	2	30*	20*
c1ccc(-c2cn3nc(-c4ccccc4)cnc3n2)cc1	-9	-3	-16	-50	.	.	.	.
C[C@H]1CCCCO[C@@H](CN(C)S(=O)(=O)c2ccc(F)cc2)[C@@H](C)CN([C@@H](C)CO)C(=O)c2cc(NC(=O)Nc3ccc4c(c3)OCO4)ccc2O1	-3	1	-1	4	.	.	.	.
COc1ccc(S(=O)(=O)Nc2ccc(Nc3ccccc3)cc2)cc1	-2	0	12*	21*	7	1	13	11*
COc1ccc(NC(=O)c2cccc(S(=O)(=O)N(C)c3ccccc3)c2)cn1	0	1	7	4	.	.	.	.
COc1ccc(N(CC(O)Cn2c3ccccc3c3ccccc32)S(=O)(=O)c2ccccc2)cc1 (stereo not given)	-7	-5	13*	31*	191*	41*	-3	12*
CC(C)(C)c1ccc(-c2nnc(SCC(=O)Nc3cccc4ccccc34)n2Cc2ccco2)cc1	.	0	9.2*	20*	6	2	36*	17*
FC(F)(F)c1cccc(NC(=S)NCc2ccc(Cl)cc2)c1	-1	1	9.1*	22*	3	2	26*	15*
CCOC(=O)Cc1csc2nc(-c3ccccc3)cn12	.	1	1	12	.	.	.	.
O=C(COC(=O)c1ccccc1[N+](=O)[O-])NNC(=O)c1cccs1	-1	0	0	-3	.	.	.	.
SMILES	V-ATPase pHluor	KLK7 zymogen act	ADAM17 inh	ADAM10 inh	ADAM10 confirm	ADAM17 counter	ADAM10 ctr	ADAM17 confirm
CCCCCCNC(=O)O[C@@]12CN(S(=O)(=O)c3ccc(C)cc3)C[C@]1(O)Cn1c(=O)n(CCCCCC)c(=O)n1C2	0	1	-1	-6	.	.	.	.
COc1ccccc1/C=C1\SC(=S)N(CCC(=O)Nc2cc(C)on2)C1=O	1	0	-1	-8	.	.	.	.
COc1ccc(N=C2SC(CC(=O)Nc3ccccc3)C(=O)N2Cc2ccco2)cc1 (stereo not given)	-7	0	9.3*	28*	6	0	20*	14*
CN(C)C(=O)c1ccc(NC(=O)c2cc(-c3ccco3)nc3ccccc23)cc1	6	4	-58	-174	.	.	.	.
COc1cccc(C(=O)NC(=S)Nc2ccc(N3CCCC3)cc2)c1	2	0	12*	32*	6	2	14	11*
COC(=O)[C@]1(C#N)CC(=O)N(Cc2ccc(Cl)cc2)[C@@H]1c1ccc(OC)cc1	.	0	1	-3	.	.	.	.
COc1ccc(NC(=O)c2cc(S(=O)(=O)N(Cc3ccccc3)c3ccccc3)ccc2Cl)cn1	-2	0	9.6*	20*	9	2	23*	12*
CCOC(=O)c1ccc(NC(=O)Cn2nnc(-c3ccccc3C)n2)cc1	-3	0	10*	22*	6	1	41*	24*
CCOC(=O)[C@]12CCCC=C1N(Cc1ccc(OC)cc1)C(=O)[C@@H]2CC(=O)NCC12CC3CC(CC(C3)C1)C2	.	1	2	2	.	.	.	.
Cc1ccc(-n2c(=O)[nH]c3c(oc4ccccc43)c2=O)cc1	-1	0	-5	-30	.	.	.	.
NC(=O)[C@H]1CC2(CC(c3cccc(NC(=O)COc4ccc(Cl)cc4)c3)=NO2)CN1C(=O)c1ccc(Cl)cc1 (stereo not given in full)	-1	1	14*	36*	4	1	37*	22*
CC1S/C(=N/N=C/c2cccs2)NC1=O (stereo not given)	-1	0	3	0	.	.	.	.
Cc1ccc(/C=C(\CCC(=O)O)c2nc3ccccc3s2)cc1[N+](=O)[O-]	0	0	-1	2	.	.	.	.
Cc1ccc(S(=O)(=O)N2[C@@H](c3ccc(Cl)cc3)C(C(=O)O)=CC[C@H]2c2ccc(C(C)C)cc2)cc1	3	0	1	21*	1	0	.	.
